From PubChem BioAssay AID588 (National Center for Advancing Translational Sciences (NCATS), 2007) come the findings set out here.

The structures appear in SMILES notation. Screen size: about 59,000 compounds; about 25 (0.04%) were called active. No rule for the calls is given here. The entries come from a sample that favours actives as a whole.

A short description of this experiment: qHTS Assay for Spectroscopic Profiling in Resorufin Spectral Region. The conditions noted are these: Compound fluorescence, resorufin region 547/598 nm, buffer. Summed up: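 Compounds in 100 mM Tris, pH 8.0, incubated 15 min at room temperature, then fluorescence read at 547 nm excitation/598 nm emission. Signal converted to dye-equivalent concentration via an on-plate six-point resorufin standard curve, per compound concentration.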
On the technique in general: Quantitative high-throughput screening tests each substance at several concentrations.
Regarding `O=c1[nH]nc(CSCc2ccccc2Cl)[nH]1`, the max dye-equivalent concentration result was “inactive”.

Regarding `O=C(O)C1CC=C(Cl)CC1C(=O)NCc1ccccc1` (stereo not given), the max dye-equivalent concentration entry was “inactive”.

`O=C(CSc1nc2ccccc2o1)N1CCN(c2ccccc2)CC1`: the max dye-equivalent concentration entry was “inactive”.

Take `CCOC(=O)Nc1ccc2c(c1)N(C(=O)CN1CCN3CCCC3C1)c1ccccc1CC2` (stereo not given): the max dye-equivalent concentration result was “inactive”.

Turning to `O=C(Nc1ccc(Cl)cn1)Nc1cccs1`, the max dye-equivalent concentration entry is “inactive”.

With `CC(C)(CNCC(O)c1ccccc1)N1CCOCC1` (stereo not given), the max dye-equivalent concentration result is “inactive”.

As for `CCOc1ccc(N(CC(=O)NCc2ccc(OC)cc2)S(=O)(=O)c2c(C)noc2C)cc1`, the max dye-equivalent concentration result was “inactive”.

Regarding `CCCCNC(=O)c1ccccc1NC(=O)c1ccccc1N(C)S(C)(=O)=O`, the max dye-equivalent concentration entry is “inactive”.

Turning to `C[C@H](CCC(=O)NCC(=O)O)[C@H]1CC[C@H]2[C@H]3[C@@H](C[C@@H](O)[C@]12C)[C@]1(C)CC[C@H](O)C[C@@H]1C[C@@H]3O`, the max dye-equivalent concentration result is “inactive”.

For the compound `Cc1cc(C)nc(NC2=NCC(=O)N2c2ccc(Cl)cc2)n1`, the max dye-equivalent concentration entry is “inactive”.

As for `O=c1cc(-c2ccccc2)nc(N2CCCCC2)[nH]1`, the max dye-equivalent concentration result is “inactive”.

As for `Nc1ccc2[nH]cc(CCC(=O)O)c2c1`, the max dye-equivalent concentration result was “inactive”.

For `Cc1ccc(C(C)C)c(OCc2nnc(SCC(=O)Nc3nccs3)n2C)c1`, the max dye-equivalent concentration result was “inactive”.

In the case of `CCOC(=O)c1c(C)[nH]c(C)c1C(=O)CSc1nc(N)cc(N)n1`, the max dye-equivalent concentration result is “inactive”.

On to `C=CCn1c(SCc2csc(C)n2)nc2scc(-c3ccc(C)o3)c2c1=O`, for which the max dye-equivalent concentration entry was “inactive”.

Regarding `COc1cc2[nH]c(=S)n(CCN3CCCCC3C)c(=O)c2cc1OC` (stereo not given), the max dye-equivalent concentration entry is “inactive”.

For the compound `C[N+]1(CCNC(=O)/C=N/O)CCCCC1`, the max dye-equivalent concentration result is “inactive”.

As to `CCOC(=O)CSc1nc2c(sc(=S)n2CCc2ccccc2)c(=O)n1Cc1ccco1`, the max dye-equivalent concentration result is “inactive”.

Turning to `COc1cc(OC)c(C(=O)NC2CC(C)(C)NC(C)(C)C2)cc1OC`, the max dye-equivalent concentration result is “inactive”.

Turning to `CCC(C)Sc1nc2c(c(=O)[nH]c(=O)n2C)n1CC(O)COc1cccc2ccccc12` (stereo not given), the max dye-equivalent concentration entry was “inactive”.

With `O=C(CSc1nc2ccccc2[nH]1)c1cccs1`, the max dye-equivalent concentration result is “inactive”.

Take `CCC(C)(C)n1nnnc1C(c1ccccc1OC)N1CCSCC1` (stereo not given): the max dye-equivalent concentration entry is “inactive”.

On to `CN(C)c1ccc(-c2nc(NCCN3CCOCC3)c3ccccc3n2)cc1`, for which the max dye-equivalent concentration entry was “inactive”.

On to `COc1cccc2c(C)c(C(=O)O)[nH]c12`, for which the max dye-equivalent concentration result was “inactive”.

On to `Cn1c(-c2ccc(C(=O)c3ccccc3)s2)nc2ccccc21`, for which the max dye-equivalent concentration result was “inactive”.

On to `CCOc1ccccc1/C=c1\sc2nc(-c3ccco3)nn2c1=O`, for which the max dye-equivalent concentration result is “inactive”.

Consider `COc1ccccc1N(C(=O)Cn1nnc2ccccc21)C(C(=O)NCc1ccco1)c1ccc(C)o1` (stereo not given), for which the max dye-equivalent concentration entry is “inactive”.

`Cc1nn2c3cc(N4CCOCC4)ccc3nc2c2ccccc12`: the max dye-equivalent concentration entry is “inactive”.

`COc1cccc2cc(C(=O)N(C)C)c(=O)oc12`: the max dye-equivalent concentration entry is “inactive”.

In the case of `Cc1cccc(C)c1NC(=O)CCCSc1nnc(-c2ccco2)n1-c1ccccc1`, the max dye-equivalent concentration result was “inactive”.

`Cc1ccc(NC(=O)NCC(c2cccnc2)N2CCOCC2)cc1` (stereo not given): the max dye-equivalent concentration entry is “inactive”.

As for `COc1cccc(Cn2c(=O)c(-c3cc(F)cc(F)c3)nc3cnc(OC)nc32)c1`, the max dye-equivalent concentration result is “inactive”.

For the compound `COc1ccc(CN2C(=O)CN=C2Nc2ccc(C)cc2C)cc1`, the max dye-equivalent concentration result is “inactive”.

Consider `Cc1cccc(NC(=O)CSc2nc3c(c(=O)[nH]2)CCC3)c1C`, for which the max dye-equivalent concentration result is “inactive”.

Turning to `Cc1cccc2nc(CNc3ccc(F)cc3)cn12`, the max dye-equivalent concentration entry was “inactive”.
